Drawing on PMC10668032, “Altered binding affinity of SIX1-Q177R correlates with enhanced WNT5A and WNT pathway effector expression in Wilms tumor”, this text covers binding signal for 87 sequences.

Over roughly 33,000 sequences, “e-score” has its median near -0.053; the highest 2% begin near 0.38. Only a selection was taken, and the highest values are over-represented in it overall.

The experiment deals with T1, SIX1 homeodomain (reference allele) (human, UniProt Q15475 108-198).
T1 sequence: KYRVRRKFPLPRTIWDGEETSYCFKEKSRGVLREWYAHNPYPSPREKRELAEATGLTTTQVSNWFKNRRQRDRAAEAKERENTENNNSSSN
Nature of the experiment: universal protein binding microarray; Universal all-10-mer PBM (8x60K, AMADID 030236), 300 nM GST-tagged protein, Alexa Fluor 488 anti-GST; buffer, salt, pH and temperature not stated (as in Berger); high values mean tight binding. The conditions noted are these: protein: ivt; tags: N-terminal GST; dsDNA, one strand shown. Put shortly:
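Duplicate protein binding microarrays (universal 'all 10-mer', 8×60K format) were incubated with GST-tagged homeodomains at 300 nM final concentration. Binding was quantified as 8-mer E-scores with the Universal PBM Analysis Suite.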
On to TAATCCAA, for which the binding signal amounted to 0.1853 ± 0.00116 E-score.

As to ATGTAATA, the binding signal is 0.208 ± 0.032 E-score. The result for CCAGATAC reads 0.409 ± 0.0168 E-score; that for CTTAGATC, 0.158 ± 0.00598 E-score; that for CTACGATA, 0.321 ± 0.0303 E-score. With GTATTATA, the binding signal is 0.377 ± 0.042 E-score. In the case of ATATCCAT it was 0.389 ± 0.0181 E-score; in that of GCGACACC, 0.412 ± 0.0314 E-score. The result for ACACCACC reads 0.293 ± 0.0475 E-score; that for GGCGATGA, 0.193 ± 0.0619 E-score. As to ATCCCTTC, the binding signal came to 0.303 ± 0.0125 E-score. In the case of TATAGGGA it was 0.206 ± 0.00286 E-score. In the case of ATCAACGA it was 0.201 ± 0.0401 E-score.

Take GAGGATCC: the binding signal worked out at 0.366 ± 0.0159 E-score. In the case of AATACTCG it was 0.165 ± 0.0216 E-score. On to CCCTTGGA, for which the binding signal amounted to 0.213 ± 0.00655 E-score.

Take GTGTTAGA: the binding signal came to 0.214 ± 0.00425 E-score. Regarding ATCACTGA, the binding signal was found to be 0.243 ± 0.0373 E-score. Regarding ATATGTGC, the binding signal was 0.241 ± 0.0491 E-score. The result for CCCTTCGG reads 0.2259 ± 0.00107 E-score; that for CATACACC, 0.256 ± 0.0714 E-score. In the case of AATTAATA it was 0.191 ± 0.0409 E-score; in that of CGGATTAG, 0.251 ± 0.0088 E-score; in that of TACTACTA, 0.195 ± 0.0204 E-score.

For ATGATACA, the binding signal came out at 0.449 ± 0.0144 E-score. The result for CTCCAGGA reads 0.161 ± 0.0145 E-score; that for CCTGATCA, 0.306 ± 0.0156 E-score. The result for AAGTATTA reads 0.254 ± 0.109 E-score; that for CGTATTAA, 0.222 ± 0.0926 E-score. The result for ATATCTAA reads 0.316 ± 0.0663 E-score. GATAATCC: the binding signal came out at 0.34 ± 0.0479 E-score.

Turning to CAAGGGGA, the binding signal is 0.165 ± 0.0484 E-score. In the case of ATCCGGAG it was 0.299 ± 0.0152 E-score; in that of CACGGATC, 0.405 ± 0.0341 E-score; in that of AATACTAC, 0.181 ± 0.00602 E-score.

For the sequence TGTATCAA, the binding signal was 0.41 ± 0.0207 E-score.

On to ACCATAGA, for which the binding signal amounted to 0.197 ± 0.0646 E-score. In the case of CAGTATAG it was 0.178 ± 0.0386 E-score. The result for ATACGCCC reads 0.275 ± 0.0117 E-score; that for CGCTGATA, 0.325 ± 0.0672 E-score; that for ACATGATA, 0.426 ± 0.0281 E-score.

Regarding CCCGTCTC, the binding signal is 0.205 ± 0.0534 E-score. As for GGATGGGA, the binding signal amounted to 0.195 ± 0.0444 E-score. In the case of GTATTGCA it was 0.169 ± 0.0405 E-score. For the sequence CGAATATC, the binding signal was 0.308 ± 0.00674 E-score. Take CGATGATA: the binding signal is 0.445 ± 0.0281 E-score. For the sequence CTCGGATC, the binding signal turned out to be 0.396 ± 0.0127 E-score. The result for CGGGATAC reads 0.408 ± 0.0263 E-score; that for ATATGCGA, 0.276 ± 0.0349 E-score; that for AGACACCT, 0.287 ± 0.0126 E-score. In the case of GGATCGAA it was 0.267 ± 0.0826 E-score; in that of CTATAATA, 0.259 ± 0.0899 E-score. On to CCGCATTA, for which the binding signal came to 0.157 ± 0.0248 E-score. The result for GATATGTA reads 0.383 ± 0.0265 E-score. As for CACTGAGA, the binding signal stood at 0.188 ± 0.00306 E-score. For GTAGACAC, the binding signal was determined as 0.182 ± 0.0638 E-score. Turning to AATACGCC, the binding signal is 0.188 ± 0.0403 E-score.

As for CGTATTCA, the binding signal turned out to be 0.265 ± 0.0108 E-score.

Regarding CCCAGATC, the binding signal worked out at 0.38 ± 0.0205 E-score. In the case of AAGACGAT it was 0.17 ± 0.0796 E-score; in that of ATTCAATA, 0.161 ± 0.0419 E-score; in that of AGGTATGG, 0.177 ± 0.0177 E-score. The result for ACACCTTG reads 0.186 ± 0.0328 E-score.

For the sequence AACTGATC, the binding signal is 0.286 ± 0.0372 E-score.

For CATAACAC, the binding signal was found to be 0.161 ± 0.0101 E-score. With ACGGGATC, the binding signal amounted to 0.342 ± 0.0556 E-score.

On to CGTTGATC, for which the binding signal was 0.152 ± 0.0357 E-score.

Turning to GATGATCC, the binding signal came to 0.45356 ± 0.000438 E-score. Regarding CGGGACAC, the binding signal was 0.153 ± 0.0127 E-score.

In the case of CAATGACA, the binding signal worked out at 0.198 ± 0.0712 E-score. For the sequence GATATTCC, the binding signal is 0.376 ± 0.0303 E-score.

Regarding CGATCGAG, the binding signal came to 0.21 ± 0.0298 E-score.

On to GGGCTCAC, for which the binding signal came to 0.268 ± 0.0467 E-score. On to AATGGTGT, for which the binding signal was 0.287 ± 0.00727 E-score. The result for TCATCCGA reads 0.255 ± 0.0149 E-score; that for GATCGGCC, 0.255 ± 0.03 E-score. In the case of ATCTCCTA it was 0.159 ± 0.082 E-score; in that of CGCATCGA, 0.208 ± 0.103 E-score; in that of GATACCGC, 0.461 ± 0.0131 E-score. Consider GATACCAA, for which the binding signal is 0.4303 ± 0.00174 E-score. AATGATAT: the binding signal is 0.44 ± 0.0479 E-score. In the case of ATATCGAT it was 0.411 ± 0.0335 E-score. In the case of AATACCAG it was 0.306 ± 0.0188 E-score; in that of GCGGATAA, 0.317 ± 0.0316 E-score. In the case of CTGATCAC it was 0.204 ± 0.0353 E-score. In the case of CATCCTAC, the binding signal turned out to be 0.157 ± 0.0313 E-score. For the sequence AACACCGA, the binding signal was 0.228 ± 0.0289 E-score.
